Data reported in the supplement of paper PMC10849652.
The full data set covers some 7,900 targets. This sample favours those with a hit. About 0.6% of all pairs of compound and target were hits. A number with no mark means an inactive call.

Key:
Test in all cases: log2 fold change, soluble protein after heating vs DMSO (PISA); higher = thermal stabilisation; K562 cells, 10 uM, 30 min; active = over 0.2 and 3.5 SD of the protein, either way, in both replicates (recomputed)
[1] = compound: COC1=CC=C(C=C1)CN2C=CC3=C2C=C(C=C3)C(=O)NO
Method in brief: (§1)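 K562 cells at 2×10^6 cells/mL were given 10 μM compound for 30 min. Aliquots then went through 3 min of heating across 48°C-58°C, were pooled, and were extracted in PBS with 0.5% NP-40 at 4°C, and the supernatant after 21,000xg for 90 min was quantified by TMTpro 16plex LC-MS/MS with channel sums equalised. Thermal stability relative to control samples, from duplicates, is given as log2 fold change.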

filanesib = compound: CON(C)C(=O)N1N=C(c2cc(F)ccc2F)S[C@@]1(CCCN)c1ccccc1 [filanesib]
Method in brief: as §1

zotarolimus = compound: CO[C@H]1C[C@@H]2CC[C@@H](C)[C@@](O)(O2)C(=O)C(=O)N2CCCC[C@H]2C(=O)O[C@H]([C@H](C)C[C@@H]2CC[C@H](n3cnnn3)[C@H](OC)C2)CC(=O)[C@H](C)/C=C(\C)[C@@H](O)[C@@H](OC)C(=O)[C@H](C)C[C@H](C)/C=C/C=C/C=C/1C [zotarolimus]
Method in brief: as §1

idasanutlin = compound: COc1cc(C(=O)O)ccc1NC(=O)[C@@H]1N[C@@H](CC(C)(C)C)[C@](C#N)(c2ccc(Cl)cc2F)[C@H]1c1cccc(Cl)c1F [idasanutlin]
Method in brief: as §1

alisertib = compound: COc1cc(Nc2ncc3c(n2)-c2ccc(Cl)cc2C(c2c(F)cccc2OC)=NC3)ccc1C(=O)O [alisertib]
Method in brief: as §1

[2] = compound: COc1cc2nc(-c3cc(F)ccc3O)nc(N[C@@H]3CNC[C@H]3C(C)(C)O)c2cc1OC
Method in brief: as §1

gefitinib = compound: COc1cc2ncnc(Nc3ccc(F)c(Cl)c3)c2cc1OCCCN1CCOCC1 [gefitinib]
Method in brief: as §1

[3] = compound: COc1cccc2cc(-c3nc([C@H]4CC[C@H](C(=O)O)CC4)n4ncnc(N)c34)[nH]c12
Method in brief: as §1

lapatinib = compound: CS(=O)(=O)CCNCc1ccc(-c2ccc3ncnc(Nc4ccc(OCc5cccc(F)c5)c(Cl)c4)c3c2)o1 [lapatinib]
Method in brief: as §1

pictilisib = compound: CS(=O)(=O)N1CCN(Cc2cc3nc(-c4cccc5[nH]ncc45)nc(N4CCOCC4)c3s2)CC1 [pictilisib]
Method in brief: as §1

[4] = compound: CS(=O)(=O)c1ccc(-c2cnc(N)c(C(=O)Nc3ccccc3)n2)cc1
Method in brief: as §1

crizotinib = compound: C[C@@H](Oc1cc(-c2cnn(C3CCNCC3)c2)cnc1N)c1c(Cl)ccc(F)c1Cl [crizotinib]
Method in brief: as §1

[5] = compound: C[C@@H]1COCCN1C2=NC(=NC(=C2)C3(CC3)S(=O)(=O)C)C4=C5C=CNC5=CC=C4
Method in brief: as §1

[6] = compound: C[C@H](C1=CC=C(C=C1)C(=O)NC2=C3C=CNC3=NC=C2)N
Method in brief: as §1

duvelisib = compound: C[C@H](Nc1ncnc2nc[nH]c12)c1cc2cccc(Cl)c2c(=O)n1-c1ccccc1 [duvelisib]
Method in brief: as §1

gandotinib = compound: Cc1cc(Nc2cc(CN3CCOCC3)c3nc(C)c(Cc4ccc(Cl)cc4F)n3n2)n[nH]1 [gandotinib]
Method in brief: as §1

tozasertib = compound: Cc1cc(Nc2cc(N3CCN(C)CC3)nc(Sc3ccc(NC(=O)C4CC4)cc3)n2)n[nH]1 [tozasertib]
Method in brief: as §1

[7] = compound: Cc1cc(SCc2sc(-c3ccc(C(F)(F)F)cc3)nc2C)ccc1OCC(=O)O
Method in brief: as §1

doramapimod = compound: Cc1ccc(-n2nc(C(C)(C)C)cc2NC(=O)Nc2ccc(OCCN3CCOCC3)c3ccccc23)cc1 [doramapimod]
Method in brief: as §1

ispinesib = compound: Cc1ccc(C(=O)N(CCCN)[C@@H](c2nc3cc(Cl)ccc3c(=O)n2Cc2ccccc2)C(C)C)cc1 [ispinesib]
Method in brief: as §1

UniProt Q93075, sequence (Q93075 whole entry, looked up): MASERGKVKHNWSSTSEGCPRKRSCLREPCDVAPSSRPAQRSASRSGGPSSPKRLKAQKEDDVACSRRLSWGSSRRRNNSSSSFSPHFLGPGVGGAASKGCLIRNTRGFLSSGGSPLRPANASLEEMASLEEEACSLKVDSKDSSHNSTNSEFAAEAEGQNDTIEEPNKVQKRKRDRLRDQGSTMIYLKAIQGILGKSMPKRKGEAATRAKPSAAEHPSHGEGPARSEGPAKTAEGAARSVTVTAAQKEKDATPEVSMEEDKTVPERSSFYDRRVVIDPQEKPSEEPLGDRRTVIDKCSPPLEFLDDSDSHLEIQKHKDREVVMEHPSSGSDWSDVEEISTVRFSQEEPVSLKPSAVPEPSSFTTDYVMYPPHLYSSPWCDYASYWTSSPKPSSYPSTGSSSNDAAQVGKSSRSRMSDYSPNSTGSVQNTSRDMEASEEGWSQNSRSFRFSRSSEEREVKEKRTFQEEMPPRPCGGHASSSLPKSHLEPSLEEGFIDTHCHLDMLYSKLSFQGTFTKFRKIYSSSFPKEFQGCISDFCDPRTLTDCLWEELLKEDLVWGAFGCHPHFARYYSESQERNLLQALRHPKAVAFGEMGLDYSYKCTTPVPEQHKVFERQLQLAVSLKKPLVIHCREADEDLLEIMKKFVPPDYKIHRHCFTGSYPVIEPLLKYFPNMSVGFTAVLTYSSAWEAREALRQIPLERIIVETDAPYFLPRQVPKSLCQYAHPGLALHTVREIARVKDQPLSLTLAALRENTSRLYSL
UniProt Q8N1S5, sequence (Q8N1S5 whole entry, looked up): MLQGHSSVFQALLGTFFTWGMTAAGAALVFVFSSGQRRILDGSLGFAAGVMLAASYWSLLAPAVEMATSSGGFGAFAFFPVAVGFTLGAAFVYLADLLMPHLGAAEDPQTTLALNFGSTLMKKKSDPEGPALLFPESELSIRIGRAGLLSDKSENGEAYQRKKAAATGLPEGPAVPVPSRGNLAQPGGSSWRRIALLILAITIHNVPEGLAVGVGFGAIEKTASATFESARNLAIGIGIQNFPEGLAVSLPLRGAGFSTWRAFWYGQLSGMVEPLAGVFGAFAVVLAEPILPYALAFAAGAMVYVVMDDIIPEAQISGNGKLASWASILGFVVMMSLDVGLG
UniProt P78382, sequence (P78382 whole entry, looked up): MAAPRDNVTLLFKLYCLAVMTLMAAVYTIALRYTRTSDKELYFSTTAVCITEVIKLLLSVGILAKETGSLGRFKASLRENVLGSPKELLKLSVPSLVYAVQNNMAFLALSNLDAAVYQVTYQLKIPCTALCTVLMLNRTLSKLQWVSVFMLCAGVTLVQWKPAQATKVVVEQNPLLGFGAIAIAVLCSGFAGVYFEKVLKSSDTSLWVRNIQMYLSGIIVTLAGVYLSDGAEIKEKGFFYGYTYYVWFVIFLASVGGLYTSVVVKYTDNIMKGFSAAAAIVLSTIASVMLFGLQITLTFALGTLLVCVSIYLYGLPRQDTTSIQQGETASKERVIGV
UniProt Q9UP52, sequence (Q9UP52 whole entry, looked up): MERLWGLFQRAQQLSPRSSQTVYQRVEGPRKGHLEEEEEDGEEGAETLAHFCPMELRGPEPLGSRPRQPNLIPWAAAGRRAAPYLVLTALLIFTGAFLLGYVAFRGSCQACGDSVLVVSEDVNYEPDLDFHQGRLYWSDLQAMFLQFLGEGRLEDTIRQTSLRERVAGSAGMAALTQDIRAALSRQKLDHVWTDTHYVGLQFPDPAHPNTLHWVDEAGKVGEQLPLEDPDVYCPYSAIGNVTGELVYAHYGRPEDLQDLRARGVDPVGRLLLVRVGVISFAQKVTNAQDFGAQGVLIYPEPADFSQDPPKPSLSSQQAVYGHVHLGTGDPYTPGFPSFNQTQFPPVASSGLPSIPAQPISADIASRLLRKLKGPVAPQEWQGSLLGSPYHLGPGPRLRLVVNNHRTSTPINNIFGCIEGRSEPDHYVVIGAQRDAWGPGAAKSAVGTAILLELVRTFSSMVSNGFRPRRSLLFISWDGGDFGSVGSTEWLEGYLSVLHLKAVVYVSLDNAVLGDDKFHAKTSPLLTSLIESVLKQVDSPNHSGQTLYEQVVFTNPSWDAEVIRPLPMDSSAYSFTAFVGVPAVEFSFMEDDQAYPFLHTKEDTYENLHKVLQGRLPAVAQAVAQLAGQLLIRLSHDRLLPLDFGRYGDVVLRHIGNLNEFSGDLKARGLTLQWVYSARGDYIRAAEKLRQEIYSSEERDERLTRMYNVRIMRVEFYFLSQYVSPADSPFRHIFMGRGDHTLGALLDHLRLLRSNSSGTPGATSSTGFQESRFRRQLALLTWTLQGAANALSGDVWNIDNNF
UniProt Q969G3, sequence (Q969G3 whole entry, looked up): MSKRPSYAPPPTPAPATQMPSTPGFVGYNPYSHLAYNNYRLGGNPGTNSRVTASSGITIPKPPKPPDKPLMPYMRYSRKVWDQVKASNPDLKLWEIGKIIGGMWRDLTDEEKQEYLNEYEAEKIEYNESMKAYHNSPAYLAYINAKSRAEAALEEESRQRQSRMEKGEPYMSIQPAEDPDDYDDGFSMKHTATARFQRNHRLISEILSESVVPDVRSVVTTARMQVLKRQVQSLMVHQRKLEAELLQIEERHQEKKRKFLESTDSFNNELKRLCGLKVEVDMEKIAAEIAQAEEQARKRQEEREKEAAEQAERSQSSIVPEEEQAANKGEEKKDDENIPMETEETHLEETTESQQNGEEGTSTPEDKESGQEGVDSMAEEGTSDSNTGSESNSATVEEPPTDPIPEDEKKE
UniProt O60271, sequence (O60271 whole entry, looked up): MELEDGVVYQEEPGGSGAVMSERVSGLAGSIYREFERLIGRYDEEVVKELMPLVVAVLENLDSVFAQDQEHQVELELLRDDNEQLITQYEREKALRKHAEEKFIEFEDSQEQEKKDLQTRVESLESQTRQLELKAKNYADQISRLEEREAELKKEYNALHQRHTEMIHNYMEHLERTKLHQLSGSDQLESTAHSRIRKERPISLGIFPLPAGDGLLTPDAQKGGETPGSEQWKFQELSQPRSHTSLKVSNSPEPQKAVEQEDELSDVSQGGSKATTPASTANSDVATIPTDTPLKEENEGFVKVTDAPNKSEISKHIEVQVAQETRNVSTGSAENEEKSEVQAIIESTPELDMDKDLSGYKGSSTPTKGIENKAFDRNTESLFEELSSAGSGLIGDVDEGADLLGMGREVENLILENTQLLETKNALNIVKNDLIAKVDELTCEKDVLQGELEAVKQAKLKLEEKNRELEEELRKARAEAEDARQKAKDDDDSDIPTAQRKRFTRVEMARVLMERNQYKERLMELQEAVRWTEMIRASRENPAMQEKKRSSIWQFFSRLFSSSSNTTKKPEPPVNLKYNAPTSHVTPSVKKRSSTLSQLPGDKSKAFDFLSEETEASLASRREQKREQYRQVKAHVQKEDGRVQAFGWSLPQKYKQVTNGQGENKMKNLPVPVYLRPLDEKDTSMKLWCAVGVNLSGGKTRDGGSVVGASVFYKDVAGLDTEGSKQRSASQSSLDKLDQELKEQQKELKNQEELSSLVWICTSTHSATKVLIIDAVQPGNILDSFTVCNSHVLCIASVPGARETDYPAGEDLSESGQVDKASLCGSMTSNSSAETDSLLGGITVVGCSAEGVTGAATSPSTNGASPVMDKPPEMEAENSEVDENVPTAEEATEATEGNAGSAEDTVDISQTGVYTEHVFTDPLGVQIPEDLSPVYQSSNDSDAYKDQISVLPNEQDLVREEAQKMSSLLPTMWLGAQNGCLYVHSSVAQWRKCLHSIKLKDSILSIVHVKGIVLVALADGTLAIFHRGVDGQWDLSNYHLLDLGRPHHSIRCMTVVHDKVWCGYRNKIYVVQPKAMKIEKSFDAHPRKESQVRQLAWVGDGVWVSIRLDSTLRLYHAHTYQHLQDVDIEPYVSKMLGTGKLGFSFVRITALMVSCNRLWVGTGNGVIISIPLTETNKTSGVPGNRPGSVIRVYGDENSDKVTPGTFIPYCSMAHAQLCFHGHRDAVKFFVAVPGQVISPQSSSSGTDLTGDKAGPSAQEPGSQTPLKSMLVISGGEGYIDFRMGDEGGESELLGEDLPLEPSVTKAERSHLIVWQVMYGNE
UniProt Q96BZ9, sequence (Q96BZ9 whole entry, looked up): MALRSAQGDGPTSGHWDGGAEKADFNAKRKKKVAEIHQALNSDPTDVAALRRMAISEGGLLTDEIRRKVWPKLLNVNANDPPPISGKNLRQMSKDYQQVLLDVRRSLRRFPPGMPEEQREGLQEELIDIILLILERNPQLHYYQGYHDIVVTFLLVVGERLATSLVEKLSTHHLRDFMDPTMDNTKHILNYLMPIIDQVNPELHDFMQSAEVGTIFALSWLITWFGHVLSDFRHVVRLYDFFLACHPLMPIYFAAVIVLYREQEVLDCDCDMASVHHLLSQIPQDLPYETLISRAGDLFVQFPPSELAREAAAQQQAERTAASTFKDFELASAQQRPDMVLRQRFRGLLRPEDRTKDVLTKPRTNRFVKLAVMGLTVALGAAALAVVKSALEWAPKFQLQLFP
UniProt Q13242, sequence (Q13242 whole entry, looked up): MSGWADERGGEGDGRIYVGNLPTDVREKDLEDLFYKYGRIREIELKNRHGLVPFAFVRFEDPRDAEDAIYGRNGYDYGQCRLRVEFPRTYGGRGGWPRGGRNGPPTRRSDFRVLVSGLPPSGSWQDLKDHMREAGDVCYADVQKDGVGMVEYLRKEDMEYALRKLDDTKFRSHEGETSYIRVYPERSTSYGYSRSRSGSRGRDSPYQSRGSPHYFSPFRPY

Row | Target | log2 fold change [1] | log2 fold change (filanesib) | log2 fold change (zotarolimus) | log2 fold change (idasanutlin) | log2 fold change (alisertib) | log2 fold change [2] | log2 fold change (gefitinib) | log2 fold change [3] | log2 fold change (lapatinib) | log2 fold change (pictilisib) | log2 fold change [4] | log2 fold change (crizotinib) | log2 fold change [5] | log2 fold change [6] | log2 fold change (duvelisib) | log2 fold change (gandotinib) | log2 fold change (tozasertib) | log2 fold change [7] | log2 fold change (doramapimod) | log2 fold change (ispinesib)
1 | TFR2 (UniProt Q9UP52) | -0.066 | 0.011 | -0.06 | 0.035 | -0.04 | 0.011 | -0.035 | 0.041 | -0.011 | 0.05 | 0.068 | -0.182 | -0.001 | -0.016 | 0.032 | 0.03 | -0.023 | -0.038 | -0.019 | -0.097
2 | SRSF9 (UniProt Q13242) | -0.088 | 0.378 | -0.026 | 0.297 | -0.118 | -0.09 | -0.068 | -0.128 | 0.155 | -0.036 | -0.11 | 0.058 | -0.539 | 0.389 | -0.142 | 0.4 |  | -0.048 | 0.26 | -0.255
3 | TBC1D20 isoform 3 (UniProt Q96BZ9) | 0.026 | -0.023 | 0.136 | -0.184 | -0.089 | 0.102 | 0.148 | -0.032 | -0.03 | -0.073 | 0.039 | -0.121 | 0.088 | 0.036 |  | -0.078 |  |  | 0.05 | 0.113
4 | TM7SF3 (UniProt Q9NS93) | -0.002 | -0.218 | -0.042 | -0.015 | -0.217 | 0.101 | -0.066 | 0.248 | 0.014 |  | -0.01 | -0.432 (active) |  | -0.216 | 0.007 |  | -0.054 | -0.003 | 0.052 | -0.343 (active)
5 | SLC35A1 (UniProt P78382) | 0.048 | -0.021 | -0.138 | -0.051 | -0.063 | -0.097 | 0.06 | 0.06 | -0.028 |  | -0.017 | 0.056 | 0.044 | -0.196 | -0.005 |  | -0.036 | 0.074 | -0.039 | 0.04
6 | SMARCE1 (UniProt Q969G3) | 0.035 | 0.058 | 0.052 | 0.013 | -0.21 | -0.07 | 0.066 | 0.206 | 0.038 | -0.062 | -0.088 | 0.011 | 0.048 | 0.093 | 0.014 | -0.087 | 0.091 | 0.135 | 0.052 | 0.048
7 | SPAG9 isoform 4 (UniProt O60271) | -0.02 | 0.078 | -0.076 | -0.006 | 0.062 |  | -0.007 | -0.112 |  |  | 0.144 | -0.061 |  | 0.123 |  |  | 0.142 |  | 0.042 | -0.128
8 | TATDN2 (UniProt Q93075) | -0.011 | 0.002 | 0.006 | 0.012 |  | -0.015 | -0.037 |  | 0.021 | -0.016 | 0.002 | -0.061 | 0.028 | 0.078 | 0.019 | 0.106 | 0.136 | 0.045 | 0.063 | 
9 | SLC39A11 (UniProt Q8N1S5) | -0.014 | -0.01 | -0.078 | -0.056 | -0.113 | -0.04 | 0.001 | 0.047 | -0.038 | -0.117 | 0.121 | 0.109 |  | -0.066 | -0.085 | 0.271 | 0.116 | -0.126 | 0.009 | 0.085
